Screens as filed in PubChem BioAssay.
Wnt bcat act = activates Wnt/beta-catenin signaling in a reporter cell assay. 300,000 tested, 1.2% active. AID 743398. activator, plate reader. activation, % at 9.35 µM; in the data active = activation above about 30%, passing the limit was not always enough; inconclusive = no clear call, values can overlap the other calls;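 note: 0% = neutral control wells and 100% = positive control wells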
LMP1 NFkB inh = reduces LMP1-driven NF-kappaB luciferase signal. LMP1-induced NF-kappaB luciferase reporter cells, luminescence. inhibition, % at 12.5 µM. 350,000 tested, 0.69% active. AID 504558; in the data active = inhibition above about 41%; inconclusive = no clear call, values can overlap the other calls;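 note: 0% = neutral control wells and 100% = reference inhibitor control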
TRPM1 prom inh = inhibitors of MITF-driven TRPM1 promoter in melanoma cells; SK-MEL-5 TRPM1 promoter luciferase, 24 h; inhibition, % at 12.5 µM; 330,000 tested, 0.83% active;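 active = mean inhibition across replicates of 60% or more, whatever share of single replicates reaches that level; inconclusive = some that reach 60%, reason not given; inactive = mean inhibition across replicates below 60%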
esBAF inh = blocks esBAF chromatin remodeling in mouse ES cells; 350,000 tested, 2% active; reporter increase, % at 12.5 µM; AID 602393; Bmi1-luciferase knock-in reporter, 24 h; 100% = twice the neutral-well signal; in the data active = activation above about 40%; inconclusive = no clear call, values can overlap the other calls;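 note: 0% = median of the plate's neutral control wells and 100% = double that signal; a rise in the Bmi1 reporter signal indicates esBAF inhibition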
MITF TRPM1 HTS = activators of MITF-driven TRPM1 promoter activity in SK-MEL-5 cells; AID 588334; SK-MEL-5 TRPM1-promoter luciferase, 24 h; % of positive control, neutral wells = 0; 300,000 tested, 0.75% active; activation, % at 12.5 µM;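 active = mean activation of at least 80% with every replicate also reaching 80%; inconclusive = mean reaches 80% but some replicate falls short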;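 note: 0% = neutral control wells and 100% = parthenolide positive control wells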
C2C12 statin = suppressors of simvastatin-induced myotoxicity in C2C12 myotubes | ATP luminescence, 48 h; scaled: DMSO 0, geranylgeraniol control 100 | rescue of ATP level, % at 7.49 µM | 330,000 tested, 0.78% active | AID 602340;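 active = mean ATP rescue above about 67%, or every replicate alone reaching that limit, limit read from the data, passing the limit was not always enough; inconclusive = no clear call, values can overlap the other calls; inactive = mean under the limit and some replicate under it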;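 note: myotubes were challenged with 10 µM simvastatin during compound exposure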
An asterisk follows results filed as active. In the library only some 4% were active in any assay of this set; here they are far more common.

Results for CNc1nc(N)c([N+](=O)[O-])c(Nc2cccc(Cl)c2)n1 ?
Wnt bcat act: 5.2

How did Cc1ccc(S(=O)(=O)N(C)Cc2ccc(-c3nnco3)cc2)cc1 do in these assays?
Wnt bcat act: -0.1; LMP1 NFkB inh: -8.4; TRPM1 prom inh: -6.3; esBAF inh: 2.2; MITF TRPM1 HTS: 3.0; C2C12 statin: 108.1*

What do the screens show for `COc1ccc(/C=C2\CN(Cc3ccccc3)C/C(=C\c3ccc(OC)c(O)c3)C2=O)cc1O`?
Wnt bcat act: -14.4; LMP1 NFkB inh: 86.5*; TRPM1 prom inh: 97.8*; esBAF inh: -85.5; MITF TRPM1 HTS: -97.5; C2C12 statin: 99.1*

Results for CCOC(=O)N1CCC(Nc2cc(C)nc3c(-c4ccccc4OC)c(C)nn23)CC1 ?
Wnt bcat act: -1.9; LMP1 NFkB inh: -2.3; TRPM1 prom inh: 17.7; esBAF inh: 2.0; MITF TRPM1 HTS: -20.3; C2C12 statin: 8.9

How did O=S(=O)(Nc1cccc(-n2cnnn2)c1)c1ccc(Cl)cc1 do in these assays?
Wnt bcat act: 1.4; LMP1 NFkB inh: -6.3; TRPM1 prom inh: 10.2; MITF TRPM1 HTS: -6.8

How did N#C[C@@H]1[C@@H](c2ccc(-c3cccc(F)c3)cc2)[C@H](CO)N1C(=O)NC1CCCC1 do in these assays?
esBAF inh: 4.0; C2C12 statin: 108.2*

Results for Brc1ccc(N=C/C=C/C=C/Nc2ccc(Br)cc2)cc1 ?
Wnt bcat act: 12.5; LMP1 NFkB inh: -29.4; TRPM1 prom inh: 17.2; esBAF inh: 68.2*; MITF TRPM1 HTS: -15.5; C2C12 statin: 9.0

How did O=C(CCCSc1nc2ccccc2[nH]1)N1CCN(c2ccc([N+](=O)[O-])cc2)CC1 do in these assays?
LMP1 NFkB inh: 18.7; TRPM1 prom inh: 22.2; esBAF inh: -12.6; MITF TRPM1 HTS: -23.0; C2C12 statin: 3.4

What do the screens show for `NC(=O)C1(N2CCCCC2)CCN(C(=O)c2ccc(-n3cnnn3)cc2)CC1`?
LMP1 NFkB inh: 64.2*; TRPM1 prom inh: -8.2; esBAF inh: -4.9; MITF TRPM1 HTS: 9.7; C2C12 statin: -6.0

Results for NC(=O)NC(=O)CSc1nnc(-c2ccco2)n1Cc1ccccc1 ?
Wnt bcat act: -1.2; LMP1 NFkB inh: -2.6; TRPM1 prom inh: -0.9; esBAF inh: -4.9; MITF TRPM1 HTS: 3.5; C2C12 statin: -5.1

Results for Cc1[nH][nH]c(=O)c1N=Nc1ccccc1Cl ?
Wnt bcat act: 5.7; LMP1 NFkB inh: -1.1; TRPM1 prom inh: -3.0; MITF TRPM1 HTS: 5.1

Results for CC(=O)N1CCN(S(=O)(=O)c2cccc(C(=O)NCc3ccc(F)cc3)c2)CC1 ?
Wnt bcat act: -4.8; LMP1 NFkB inh: 2.9; TRPM1 prom inh: 2.7; MITF TRPM1 HTS: -3.6; C2C12 statin: 77.4*

How did Nc1nn(-c2ccccc2)c(N)c1N=Nc1cccc(F)c1 do in these assays?
Wnt bcat act: 19.8

Results for COc1ccc(N2CCN(S(=O)(=O)CCNC(=O)C3CC3)CC2)cc1 ?
Wnt bcat act: 0.4; LMP1 NFkB inh: -0.8; TRPM1 prom inh: -12.0; MITF TRPM1 HTS: 11.6

Results for Brc1cccc(CSc2nnc(-c3ccncc3)o2)c1 ?
Wnt bcat act: -2.7; LMP1 NFkB inh: 70.8*; TRPM1 prom inh: 3.6; MITF TRPM1 HTS: -2.0

Results for Cc1ccc(-c2noc(C3CCCCC3)n2)cc1 ?
LMP1 NFkB inh: -28.1; TRPM1 prom inh: -164.8; MITF TRPM1 HTS: 166.8*

How did CCNC(=O)N(C)c1c(CC)nc2ccc(C(=O)Nc3cccc(OCC(=O)N(C)C)c3)cn12 do in these assays?
Wnt bcat act: 5.3; esBAF inh: -3.8; C2C12 statin: 1.1

Results for O=C(NC1CCCC1)c1cc(-c2ccc(Cl)cc2)on1 ?
Wnt bcat act: 30.3*; LMP1 NFkB inh: -29.1; TRPM1 prom inh: -121.2; esBAF inh: 43.8*; MITF TRPM1 HTS: 132.1*; C2C12 statin: 4.4

Results for Cn1c(/C=C/c2ccc(Cl)cc2)nc2ccccc2c1=O ?
Wnt bcat act: 0.7; LMP1 NFkB inh: -92.5; TRPM1 prom inh: -69.2; esBAF inh: 68.7*; C2C12 statin: -56.1

How did Cc1ccc(-c2csc(=Nc3cccnc3)n2CCCn2ccnc2)cc1C do in these assays?
Wnt bcat act: -3.5; LMP1 NFkB inh: 46.8*; TRPM1 prom inh: 2.8; MITF TRPM1 HTS: -0.2

What do the screens show for `Cc1cc(C)cc(NC(=O)C2CCN(S(=O)(=O)c3ccc4c(c3)NC(=O)C(C)S4)CC2)c1` (stereo not drawn)?
Wnt bcat act: -1.0; LMP1 NFkB inh: 2.4; TRPM1 prom inh: 0.7; esBAF inh: 3.3; MITF TRPM1 HTS: 0.1; C2C12 statin: 10.0

Results for CCC(=O)Nc1ccc2c(c1)C(=O)N(C)C[C@@H](OC)[C@H](C)CN(C(=O)c1ccncc1)[C@H](C)CO2 ?
esBAF inh: -3.6; C2C12 statin: 12.8

Results for CCOc1ccc(NC(=O)n2ncc3c(C)cccc32)cc1 ?
Wnt bcat act: 23.3; LMP1 NFkB inh: -24.6; TRPM1 prom inh: -57.9; esBAF inh: inconclusive; MITF TRPM1 HTS: 64.9; C2C12 statin: -22.4

Results for Cc1ccc(-n2ncc3c(=O)n(CC(=O)NCC4CCCO4)cnc32)cc1 (stereo not drawn) ?
LMP1 NFkB inh: 5.2; TRPM1 prom inh: 1.4; esBAF inh: 7.2; MITF TRPM1 HTS: -0.4; C2C12 statin: 8.8

How did Fc1ccc(-n2c(-c3ccco3)nc3nc4ccccc4nc32)cc1 do in these assays?
LMP1 NFkB inh: -0.4; TRPM1 prom inh: -1.3; esBAF inh: -7.1; MITF TRPM1 HTS: 2.9; C2C12 statin: -12.1

What do the screens show for `CCC(NC(=O)Nc1ccc(O)cc1)(C(F)(F)F)C(F)(F)F`?
LMP1 NFkB inh: -4.6; TRPM1 prom inh: 7.6; esBAF inh: -5.5; MITF TRPM1 HTS: -6.4; C2C12 statin: 2.1

Results for Fc1cc(Cl)c(OCc2noc(-c3ccsc3)n2)c(Cl)c1 ?
Wnt bcat act: -0.1; LMP1 NFkB inh: -23.4; TRPM1 prom inh: -88.6; MITF TRPM1 HTS: 90.1*

Results for COc1cc(C2=NOC(C(=O)NCc3cccs3)C2)cc(OC)c1OC (stereo not drawn) ?
Wnt bcat act: -9.1; LMP1 NFkB inh: 9.8; TRPM1 prom inh: 28.6; esBAF inh: 1.3; MITF TRPM1 HTS: -26.9; C2C12 statin: 87.3*

Results for C[N+](C)(C)C[C@H](O)CC(=O)[O-] ?
Wnt bcat act: -3.2; LMP1 NFkB inh: 51.2*; TRPM1 prom inh: -1.9; esBAF inh: -5.5; MITF TRPM1 HTS: 4.8; C2C12 statin: 2.6

Results for Cc1ccc(CC2CC(=O)N(c3cc(Cl)ccn3)C2=O)cc1 (stereo not drawn) ?
Wnt bcat act: 0.9; LMP1 NFkB inh: 3.8; TRPM1 prom inh: 4.6; esBAF inh: -12.4; C2C12 statin: -14.3

What do the screens show for `OCC1CCCN(C(=S)Nc2ccc(Nc3ccccc3)cc2)C1` (stereo not drawn)?
Wnt bcat act: 3.2; LMP1 NFkB inh: -14.6; TRPM1 prom inh: -45.8; esBAF inh: 46.9*; MITF TRPM1 HTS: 48.7; C2C12 statin: 1.6

Results for CCOC(=O)c1csc(NC(=O)c2ccc(OCC)cc2)n1 ?
Wnt bcat act: -3.7; LMP1 NFkB inh: 15.4; TRPM1 prom inh: 13.6; MITF TRPM1 HTS: -11.8

How did COc1cc2c(cc1[N+](=O)[O-])-c1ccccc1C2 do in these assays?
Wnt bcat act: -11.6; LMP1 NFkB inh: -4.0; TRPM1 prom inh: -24.3; esBAF inh: 41.6*; MITF TRPM1 HTS: 26.0; C2C12 statin: 4.6
